# About 79,000 compounds went through this panel and 15% of them were active in at least one assay; those are over-represented in the sample as a whole. A number with no mark means an inactive call. Calls of active or inactive are those of the source. Cut-off read from the data, not from the text of the source: active = growth inhibition above about 70%; inactive = the rest.
# Columns and labels:
# [1] = NCI Yeast Anticancer Drug Screen. Data for the rad50 strain (AID 155);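 note: 0% = growth of vehicle-only cultures of the same strain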; conditions: S. cerevisiae rad50 strain growth inhibition, hits give high values
# In short: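 Genetically altered yeast (DNA repair pathway); compound treatment; growth inhibition vs vehicle ctrl.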
# [2] = NCI Yeast Anticancer Drug Screen. Data for the mec2-1 strain (AID 157); conditions: S. cerevisiae mec2-1 strain, hits give high values
# In short: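 Test agents were screened against the mec2-1 yeast strain, with defined DNA repair or cell cycle alteration. Growth was scored as inhibition against vehicle-only controls.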
# [3] = NCI Yeast Anticancer Drug Screen. Data for the sgs1 mgt1 strain (AID 161);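 note: 0% = growth of cultures given vehicle only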; conditions: S. cerevisiae sgs1 mgt1 strain, hits give high values
# In short: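 Mutant yeast exposed to compound; growth scored against vehicle-only wells.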
# [4] = NCI Yeast Anticancer Drug Screen. Data for the cln2 rad14 strain (AID 165);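 note: 0% = growth equal to vehicle treated cultures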; conditions: S. cerevisiae cln2 rad14 strain, hits give high values
# In short: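 Growth of compound-exposed yeast (cln2 rad14 genotype) measured and expressed as inhibition relative to vehicle.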
# [5] = NCI Yeast Anticancer Drug Screen. Data for the bub3 strain (AID 167); conditions: S. cerevisiae bub3 mutant strain, hits give high values
# In short: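 Yeast carrying a defined mutation is treated with each compound, and growth is compared with that of vehicle-exposed cells to give inhibition.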
# [6] = NCI Yeast Anticancer Drug Screen. Data for the mlh1 rad18 strain (AID 175); conditions: S. cerevisiae mlh1 rad18 strain growth inhibition, hits give high values
# In short: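 In this whole-cell yeast screen, a strain with altered DNA damage repair is challenged with compound, and its growth is measured against matched vehicle-treated controls.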
# [7] = at 5.0 µM (retest, dose inferred, filed as 0.5)
# [8] = at 50.0 µM (retest, dose inferred, filed as 5.0)
SMILES,"growth inhibition [1, 7]","growth inhibition [1, 8]",growth inhibition ([1]; at 50.0 µM),"growth inhibition [2, 7]","growth inhibition [2, 8]",growth inhibition ([2]; at 50.0 µM),"growth inhibition [3, 7]","growth inhibition [3, 8]",growth inhibition ([3]; at 50.0 µM),"growth inhibition [4, 7]","growth inhibition [4, 8]",growth inhibition ([4]; at 50.0 µM),"growth inhibition [5, 7]","growth inhibition [5, 8]",growth inhibition ([5]; at 50.0 µM),"growth inhibition [6, 7]","growth inhibition [6, 8]",growth inhibition ([6]; at 50.0 µM)
COc1cc2c(c(O)c1C)C(=O)C(Cl)=CC2=O,99% (active),99% (active),99.1% (active),99% (active),99% (active),99.2% (active),99% (active),98% (active),99.3% (active),98% (active),98% (active),98.9% (active),99% (active),99% (active),99.2% (active),99% (active),99% (active),99.2% (active)
O=C(CC(O)c1ccccc1)Sc1ccccc1 (stereo not given),-1%,13%,72% (active),-2%,8%,50%,1%,42%,63.1%,-2%,-7%,-9.2%,-6%,4%,80% (active),-8%,20%,74% (active)
Nc1cc(F)c(F)cc1Sc1cc(F)c(F)cc1N,39%,95% (active),99.2% (active),31%,99% (active),99.2% (active),52%,98% (active),99.2% (active),41%,98% (active),89.9% (active),29%,98% (active),99.5% (active),54%,97% (active),99.2% (active)
CC(=O)Nc1ccc(S(=O)(=O)N/N=C/c2cc(I)cc([N+](=O)[O-])c2O)cc1,9%,71% (active),89% (active),10%,81% (active),81.5% (active),14%,69%,89.7% (active),1%,35%,83.1% (active),1%,47%,70.5% (active),12%,72% (active),94.3% (active)
OC(CCN1CCOCC1)C1c2ccccc2Cc2ccccc21 (stereo not given),6%,74% (active),77.2% (active),6%,29%,-1%,1%,91% (active),60%,1%,30%,-28.3%,0%,76% (active),46.6%,9%,81% (active),23.4%
CC(=O)OC1OC2C(NC(=O)OC(C)(C)C)C1CC2(OCc1ccccc1)OCc1ccccc1 (stereo not given),35%,35%,23.6%,25%,25%,-24.4%,29%,29%,-3.2%,8%,8%,9.6%,18%,18%,-12.8%,28%,28%,9%
O=S(=O)(CC(Br)c1ccccc1)CC(Br)c1ccccc1 (stereo not given),-3%,-1%,50.2%,19%,41%,43%,-4%,0%,80.9% (active),-3%,6%,40%,4%,42%,63.2%,-3%,13%,46.6%
COc1ccc(NC(=O)CC(=O)n2nc(-c3ccccc3)c(N=Nc3ccc(C)cc3)c2-c2ccccc2)cc1,34%,34%,36.9%,28%,28%,5.95%,19%,19%,-6.65%,20%,20%,21%,27%,27%,35.1%,36%,36%,-3.75%
Cc1[nH]nc(C(=O)N(C)C)c1N=NN(C)C,-61%,93% (active),97.8% (active),-44%,91% (active),88.8% (active),-43%,88% (active),82% (active),-50%,78% (active),79.8% (active),-65%,83% (active),79.2% (active),-105%,90% (active),95.6% (active)
OC1CCC(COC(c2ccccc2)(c2ccccc2)c2ccccc2)O1 (stereo not given),-8%,98% (active),98.6% (active),5%,99% (active),98.5% (active),-19%,99% (active),98% (active),5%,98% (active),98.2% (active),4%,96% (active),99% (active),0%,99% (active),98.1% (active)
